Screens from PubChem BioAssay.
PAFAH1B2 inh: PAFAH1B2 (human) inhibition | recombinant PAFAH1B2, FP-rhodamine activity probe, fluorescence polarization | AID 492953 | P68402 | inhibition, % at 3.39 µM | 340,000 tested, 1.2% active;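 active means inhibition above the mean of all tested compounds plus 3 SD, cut at about 24% in these data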
Target sequence (P68402 whole entry, looked up): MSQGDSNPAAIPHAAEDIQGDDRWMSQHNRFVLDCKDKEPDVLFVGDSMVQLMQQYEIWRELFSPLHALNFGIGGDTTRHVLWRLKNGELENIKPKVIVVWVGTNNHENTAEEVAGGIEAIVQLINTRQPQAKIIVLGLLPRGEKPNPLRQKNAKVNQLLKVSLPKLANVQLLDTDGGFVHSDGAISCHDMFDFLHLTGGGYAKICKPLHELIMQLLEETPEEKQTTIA
PAFAH2 inh: inhibitors of human PAFAH2 | recombinant PAFAH2, FP-rhodamine activity probe, fluorescence polarization | 340,000 tested, 0.99% active | inhibition, % at 3.39 µM | Q99487;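 active means inhibition above the mean over all tested compounds plus 3 SD, cut at about 30% in these data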;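 further: inhibitors block probe labeling of enzyme so polarization drops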
ZTA counter: ZTA (EBV) inhibition in EBNA-1 counter-screen. P03206. ZTA-DNA binding, fluorescence polarization. inhibition, % at 11 µM. 320,000 tested, 0.15% active; in the data active means inhibition above about 33%
EBNA-1 inhibitor: blocks EBNA-1 binding to DNA | EBNA-1 DNA binding, fluorescence polarization | inhibition, % at 14.8 µM | 300,000 tested, 0.34% active; in the data active means inhibition above about 28%
PAFAH1B3 FP inh: blocks human PAF acetylhydrolase 1B catalytic subunit 3; Q15102; recombinant PAFAH1B3, FP-rhodamine probe, fluorescence polarization; inhibition, % at 3.39 µM; 340,000 tested, 0.28% active;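 active means inhibition above the screen-wide average of all tested compounds plus 3 SD, cut at about 25% in these data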
Target sequence (Q15102 whole entry, looked up): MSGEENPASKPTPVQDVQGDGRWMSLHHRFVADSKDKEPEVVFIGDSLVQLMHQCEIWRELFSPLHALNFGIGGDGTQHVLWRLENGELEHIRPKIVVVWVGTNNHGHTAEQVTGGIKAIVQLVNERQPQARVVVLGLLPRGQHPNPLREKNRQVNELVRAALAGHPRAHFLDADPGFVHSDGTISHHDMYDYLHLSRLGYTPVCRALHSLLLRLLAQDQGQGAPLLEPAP
pPAFAH inh: inhibitors of human plasma PAF acetylhydrolase (pPAFAH) | Q13093 | recombinant pPAFAH, FP-rhodamine probe fluorescence polarization | inhibition, % at 3.39 µM | 330,000 tested, 1.5% active | AID 463082;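 active means inhibition above the mean inhibition across the screen plus 3 SD, cut at about 25% in these data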;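 further: inhibitors block binding of the rhodamine activity-based probe so polarization drops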
Numbers stand for hits; i = inactive; nt = no result given. A selection: hits, their analogues and other compounds. The true share with any hit is near 2.9%.

SMILES	PAFAH1B2 inh	PAFAH2 inh	ZTA counter	EBNA-1 inhibitor	PAFAH1B3 FP inh	pPAFAH inh
COc1ccc(CNC(=O)C23CC4CC(CC(Br)(C4)C2)C3)cc1	25.9	i	i	i	i	i
Nc1n[nH]c2c1C1(CCCCC1)Cc1ccccc1-2	31.8	i	i	i	i	i
COc1cc(/C=C/C(=O)OCC(=O)Nc2cccc(F)c2)ccc1O	i	92.9	nt	nt	i	28.5
CC(CN1CCN(C)CC1)OC(=O)c1cccc(F)c1 (configuration not stated)	i	i	i	i	i	i
CCOc1ccc(C(=O)CC(C(=O)O)N2CCCCC2)cc1 (configuration not stated)	i	i	i	nt	i	i
CCOC(=O)C1CCN(S(=O)(=O)c2ccc3oc(=O)ccc3c2)CC1	i	i	i	i	i	i
CCOC(=O)C1CCCN(C(=O)COc2ccc(S(=O)(=O)N(CC)c3ccccc3)cc2)C1 (configuration not stated)	i	i	i	i	i	33.8
O=C(O)c1[nH]c2ccccc2c1C(c1c(F)cccc1Cl)c1c(C(=O)O)[nH]c2ccccc12	49	i	i	i	i	i
CCOC(=O)NC1Cc2ccccc2C1Sc1ccccn1 (configuration not stated)	i	i	i	i	i	i
O=C(COC(=O)CC1CC2CCC1C2)Nc1cc([N+](=O)[O-])ccc1F (configuration not stated)	42	49	i	i	i	i
CC(=O)c1cccn1S(=O)(=O)c1ccccc1	i	i	i	i	i	i
NC(=O)c1cc(NC(=O)COC(=O)CCCN2C(=O)c3cccc4cccc(c34)C2=O)cc(C(N)=O)c1	i	i	nt	nt	i	i
COc1ccc(NS(=O)(=O)c2ccc(N3CCCC3)c(NC(=S)Nc3cccc(S(=O)(=O)N(C)C)c3)c2)cc1	nt	nt	i	i	nt	33.0
CCOC(=O)Cc1nc(-c2cccc(C(F)(F)F)c2)no1	i	i	i	i	i	i
Cc1c(C(=O)NNC(=S)NCc2ccc(Cl)cc2)oc2ccccc12	i	i	i	i	i	i
C/C(=N\OC(=O)c1ccc(Cl)c(Cl)c1)c1sc(C)nc1C	i	i	i	i	i	34
NS(=O)(=O)c1ccc(CCNC(=O)c2ccc(C(=O)c3ccccc3)cc2)cc1	i	i	i	i	i	i
O=C(O/N=C/c1ccc2c(c1)OCO2)c1ccc([N+](=O)[O-])cc1	i	i	i	i	i	i
CCCCCCNC(=O)C(=O)NCCc1ccc(Cl)cc1	i	i	i	i	i	i
O=C(CCn1nnc2ccccc21)Nc1nnc(Cc2ccccc2)s1	27	i	i	i	i	i
CC(=O)Nc1ccc(C=NNc2ccc([N+](=O)[O-])cc2S(=O)(=O)Nc2ccccc2C(=O)O)cc1	i	i	nt	nt	i	26.1
O=C(/C=C/Nc1ccc(Oc2ccccc2)cc1)c1ccco1	i	i	i	i	i	i
CCCc1c2ccccc2nc2ccccc12	i	i	i	i	i	i
O=C(NCc1cccnc1)c1ccc(S(=O)(=O)Nc2ccccc2)cc1	i	i	i	i	i	i
C[C@@H]1CN([C@H](C)CO)C(=O)c2cccc(NC(=O)Nc3ccc(F)cc3)c2O[C@H]1CN(C)C(=O)Nc1ccc(C(F)(F)F)cc1	49.6	i	nt	nt	i	i
SMILES	PAFAH1B2 inh	PAFAH2 inh	ZTA counter	EBNA-1 inhibitor	PAFAH1B3 FP inh	pPAFAH inh
C=CCn1c(=O)n(CCOC)c(=O)c2sc3ccccc3c21	i	i	i	i	i	28
Nc1ccc(Br)c2c1C(=O)c1ccccc1C2=O	nt	nt	i	i	nt	25
COc1cccc(CNc2ncc(Br)cc2Br)c1O	i	i	i	i	i	i
CC(=O)NN1C(=O)/C(=C/c2ccc(C(C)C)cc2)SC1=S	42	i	i	i	i	i
O=C(NCC1COc2ccccc2O1)C1CCN(S(=O)(=O)c2ccc(Cl)cc2)CC1 (configuration not stated)	29.1	i	i	nt	i	i
CCOc1ccccc1C(=O)NCC(=O)NNC(=O)c1cccc(S(=O)(=O)Nc2ccc(OC)cc2)c1	i	i	i	i	i	26.4
COC(=O)c1ccc(CO/N=C/c2ccccc2OC)cc1	i	i	i	i	i	i
Cc1ccc(O)c(N=Cc2cc(Cc3ccccc3)cc([N+](=O)[O-])c2O)c1	34.5	i	nt	nt	i	nt
CCOC(=O)CN1CCC(c2cc(-c3ccc(Cl)cc3)n[nH]2)CC1	i	i	i	i	i	31
COc1ccc(NS(=O)(=O)c2cccc(C(=O)NN=Cc3ccc(OC)c(O)c3)c2)cc1	i	i	nt	nt	i	32.0
O=C(NCC(c1ccco1)N1CCCC1)c1cccc(NS(=O)(=O)c2ccccc2)c1 (configuration not stated)	i	i	i	i	i	i
CC(C)=CCN1CCN(Cc2ccc(Sc3nncn3C)o2)CC1CCO (configuration not stated)	i	i	i	i	i	i
O=C(Cc1ccc(Cl)cc1)NC1CCCCCC1	i	i	i	i	i	i
O=C1NC(=S)SC1=C1CCCC1	i	i	i	i	i	33.8
O=C(CNC(=O)c1cccc(Br)c1)N/N=C/c1cccs1	i	i	i	i	i	i
COc1ccccc1Cc1noc(-c2cc(Cl)ccc2OC)n1	i	i	i	i	i	29
CC(Oc1ccc(Br)cc1)C(=O)Nc1nnc(C2CC2)s1 (configuration not stated)	25.9	i	i	i	i	i
CCN1C(=O)CC(NCc2ccc(S(N)(=O)=O)cc2)C1=O (configuration not stated)	i	i	i	i	i	i
Cc1nc(SCC(=O)NC2(C#N)CCCC2)n(CC(C)C)c1C	i	i	nt	nt	i	nt
Cc1ccc(S(=O)(=O)N2CCC(C(=O)OCCOc3ccccc3)CC2)cc1C	i	i	i	i	i	28
Cc1ccc(S(=O)(=O)N2CCC(=O)N(CCOCc3cccc(Cl)c3)CC2)cc1	i	i	i	i	i	i
O=C(Nc1ccc(Cl)c(C(=O)N2CCOCC2)c1)c1ccccc1	i	i	i	i	i	i
COC(=O)CNC(c1ccccc1)c1cc(C)ccc1NC(=O)CNC(=O)OCc1ccccc1 (configuration not stated)	i	i	i	i	i	29.8
